# PubChem BioAssay (EPA / NIEHS)
# Where “and” joins values, the source holds several entries; their conditions need not be identical. Equal entries are not always repeated. Some structures have more than one record in an assay (separate samples or runs), and their calls can disagree. Calls of active or inactive are those of the source. Rule for the calls: active = hit-call score of the fitted dose curve at least 0.9, where 1 is the maximum; inactive = score below 0.9.
# Experiment: ATG_FoxO_CIS: Attagene CIS-FACTORIAL HepG2 Assay for human Forkhead box O (FoxO) (AID 2282943)
# Conditions: HepG2 Attagene cis-reporter, FoxO element, mRNA; actives raise or lower the signal
# Procedure: ATG_CIS is a cell-based, multiplexed-readout assay that uses HepG2, a human liver cell line, with measurements taken at 24 hours after chemical dosing in a 24-well plate.ATG_FoxO_CIS is one of 52 assay component(s) measured or calculated from the ATG_CIS assay. It is designed to make measurements of mRNA induction, a form of inducible reporter, as detected with fluorescence intensity signals by Reverse transcription polymerase chain reaction (RT-PCR) and Capillary electrophoresis technology.Data from the assay component ATG_FoxO_CIS was analyzed into 1 assay endpoint. This assay endpoint, ATG_FoxO_CIS, was analyzed with bidirectional fitting relative to DMSO as the negative control and baseline of activity. Using a type of inducible reporter, measures of mRNA for gain or loss-of-signal activity can be used to understand the reporter gene at the transcription factor-level as they relate to the gene FOXO1 and FOXO3. Furthermore, this assay endpoint can be referred to as a primary readout, because this assay has produced multiple assay endpoints where this one serves a reporter gene function. To generalize the intended target to other relatable targets, this assay endpoint is annotated to the dna binding intended target family, where the subfamily is forkhead box protein.
# Human liver HepG2 cells are transiently transfected with multiple reporter transcription units (MRTUs) in 6-well plates using FuGene 6 reagent (Roche; 3 ml FuGene/1 mg DNA). The MRTU constructs are regulated by a cis-regulating element (promoter). […] A major difference between the CIS and TRANS system is that in CIS activities of endogenous TFs are measured, whereas the TRANS assay evaluates changes in activities of exogenous, chimeric NR-Gal4 proteins. […] At the end of 24 hour incubation, total RNA was isolated using TriZol reagent (Invitrogen). The isolated RNA is then reverse-transcribed using oligo(dT) primer and Mo-MLV reverse transcriptase (Invitrogen) with DNAse I (Ambion) treatment for 30 min. The one-tenth of the produced cDNA was amplified by PCR using Taq DNA polymerase (Invitrogen) and two reporter sequence-specific primers. The PCR products were fluorescently labeled by primer extension with 6-arboxyfluorescein (6-FAM) 5'-labeled reporter sequence-specific primer (2 min at 95 C, 20 s at 68 C and 10 min at 72 C) and these products were digested with 5U of HpaI (New England Biolabs) for 2h at 37 C. The fragments were purified using Qiaquick PCR columns (Qiagen), analyzed on an ABI 3130xL genetic analyzer (Applied Biosystems) with peak positions identified by using a set of X-rhodamine (ROX)-labeled MapMarker1000 molecular weight standards (BioVentures). The raw capillary electrophoresis data was processed using Attagraph software (Attagene).
Compound,outcome,AC50
Clc1ccc(C(Cl)(Cl)Cl)cc1,inactive,
Oc1c(Cl)c(Cl)c(Cl)c(Cl)c1Cl,inactive,33.6 µM (active)
COc1ccc(O)c(C(C)(C)C)c1,inactive,
Sc1ccccc1,inactive,
c1cc2ccc3cccc4ccc(c1)c2c34,inactive,
CCOCCOC(C)=O,inactive,
Cc1ccccc1[N+](=O)[O-],inactive,
Nn1cnnc1,inactive,
Clc1ccc(C(c2ccccc2Cl)C(Cl)(Cl)Cl)cc1 (stereo not given),inactive,
C[C@]12CCC(=O)C=C1CC[C@@H]1[C@@H]2CC[C@@]2(C)[C@H]1CC[C@]2(C)O,inactive,
CCOC(=O)C(O)(c1ccc(Cl)cc1)c1ccc(Cl)cc1,inactive,
c1ccc(-c2ccccc2)cc1,inactive,
N#Cc1ccc(N(CC(N)=O)CC(F)(F)F)cc1C(F)(F)F,inactive,
CCC(=O)O[C@H]1CC[C@H]2[C@@H]3CCC4=CC(=O)CC[C@]4(C)[C@H]3CC[C@]12C,inactive,135 µM (active) and 185 µM (active)
Cc1cccc(C)c1N,inactive,
O=C(O)C(F)(F)C(F)(F)C(F)(F)C(F)(F)C(F)(F)F,inactive,
COS(=O)(=O)OC,inactive,
CC(C)(O)C(=O)Nc1ccc([N+](=O)[O-])c(C(F)(F)F)c1,inactive,
C[C@]12CCC(=O)C=C1CC[C@@H]1[C@@H]2CC[C@]2(C)C(=O)CC[C@@H]12,inactive,

Compound,outcome,AC50
O=C(NC(=O)c1c(F)cccc1F)Nc1cc(Cl)c(OC(F)(F)C(F)F)c(Cl)c1,inactive,
O=S(=O)(O)C(F)(F)C(F)(F)C(F)(F)C(F)(F)F,inactive,
CCCN(CCC)N=O,inactive,
ClC1=C(Cl)[C@]2(Cl)[C@@H]3[C@@H]4C[C@@H]([C@H]5O[C@@H]45)[C@@H]3[C@@]1(Cl)C2(Cl)Cl,inactive,
Oc1ccc(C(c2ccc(O)cc2)(C(F)(F)F)C(F)(F)F)cc1,inactive,
O=C(O)C(F)(F)C(F)(F)C(F)(F)C(F)(F)C(F)(F)C(F)(F)C(F)(F)C(F)(F)F,inactive,
CCOP(=S)(OCC)SCSC(C)(C)C,inactive,
CCNc1nc(NC(C)C)nc(SC)n1,inactive,
CCC(C)(c1ccc(O)cc1)c1ccc(O)cc1,inactive,
CCCCCCOC(=O)c1ccccc1C(=O)OCCCCCC,inactive,
Cc1cc(-c2ccc(N)c(C)c2)ccc1N,inactive,
Cc1ccccc1O,inactive,
CCC(C)c1cc([N+](=O)[O-])cc([N+](=O)[O-])c1O (stereo not given),inactive,
Nc1ccc(-c2ccc(N)cc2)cc1,inactive,
O=NN(c1ccccc1)c1ccccc1,inactive,
CCCCCCCCCc1ccc(O)cc1,inactive,
C=CC(=O)NCNC(=O)C=C,inactive,
CCC(C)(CC)c1cc(NC(=O)c2c(OC)cccc2OC)on1,inactive,
O=C(O)C(F)(F)C(F)(F)C(F)(F)C(F)(F)C(F)(F)C(F)(F)C(F)(F)C(F)(F)C(F)(F)F,inactive,
